Assay results published in PubChem BioAssay (NCATS).
Inconclusive results are not listed. Where a call stands in place of a potency, no number is given. Values without a mark were called inactive. Active and inactive are the calls of the source. Unless noted, calls follow the shape of the dose curve; as a rule, active = well fitted curve in the direction sought with a large enough effect; inconclusive = small, poorly fitted or top-dose-only effect, or another doubt; inactive = no such curve, though single readings can be large; an effect the other way counts as inactive or inconclusive.

Columns and labels:
[1] = molecular target: Protein phosphatase 1D (Homo sapiens) (UniProt O15297); test: RapidFire Mass Spectrometry qHTS Assay for Modulators of WT P53-Induced Phosphatase 1 (WIP1) (AID 1347424); conditions: WIP1 dephosphorylation of phosphopeptide, RapidFire MS; series mostly up to 63 µM;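 also: amount of dephosphorylated VEPPL-S-QETFS peptide product formed by WIP1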
Chain of Protein phosphatase 1D (Homo sapiens) (O15297 whole entry, looked up): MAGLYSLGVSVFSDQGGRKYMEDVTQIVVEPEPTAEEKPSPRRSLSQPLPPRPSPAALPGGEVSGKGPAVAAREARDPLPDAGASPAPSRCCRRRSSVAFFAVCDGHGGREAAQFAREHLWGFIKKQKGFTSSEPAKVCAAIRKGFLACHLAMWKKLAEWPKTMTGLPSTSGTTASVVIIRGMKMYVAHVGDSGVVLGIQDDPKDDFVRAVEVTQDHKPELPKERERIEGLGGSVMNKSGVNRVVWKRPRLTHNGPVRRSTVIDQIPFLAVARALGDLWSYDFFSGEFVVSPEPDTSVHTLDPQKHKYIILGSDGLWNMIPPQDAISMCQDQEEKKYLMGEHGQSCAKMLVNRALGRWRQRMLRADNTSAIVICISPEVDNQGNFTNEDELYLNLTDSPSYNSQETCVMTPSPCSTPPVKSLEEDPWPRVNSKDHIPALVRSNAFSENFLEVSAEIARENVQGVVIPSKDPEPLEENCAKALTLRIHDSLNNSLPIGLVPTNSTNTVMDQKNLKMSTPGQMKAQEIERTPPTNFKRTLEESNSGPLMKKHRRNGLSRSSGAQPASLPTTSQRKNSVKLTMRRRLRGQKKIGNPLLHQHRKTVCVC
Procedure, shortened: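 Mass-spectrometric measurement of dephosphorylated peptide after a 5 min room-temperature reaction of 10 nM WIP1 with 2 uM phosphopeptide, following 1 h compound preincubation in 30 mM MgCl2 buffer.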

[2] = molecular target: Protein phosphatase 1D (Homo sapiens) (UniProt O15297); test: Rhodamine-PBP qHTS Assay for Modulators of WT P53-Induced Phosphatase 1 (WIP1) (AID 1347425); conditions: recombinant WIP1, Rhodamine-PBP phosphate fluorescence, real-time; series mostly up to 57.5 µM
Procedure, shortened: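 Read-out: Rhodamine-PBP fluorescence (ex 525/em 598 nm) for released Pi, read each minute for 11 min after adding 10 uM VEPPL-pS-QETFS; signal taken as f1 minus pre-substrate f0. Enzyme 5 nM WIP1 with 1 hr room-temperature compound preincubation.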

[3] = Primary qHTS for inhibitors of La Crosse Virus (LACV) - induced cell death in SH-SY5Y cells (AID 1508616); conditions: SH-SY5Y LACV cytopathicity rescue, ATP luminescence, 6 d; series mostly up to 4.29 µM;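 also: top concentration of the series differs between compounds; higher means more rescue of cells from virus-induced death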
Procedure, shortened: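 SH-SY5Y, 6000 cells/well; cpd via pin tool in DMSO; LACV 0.01 MOI; 6 d 37C 5% CO2; ATPLite, 5 min RT; luminescence normalized to ±virus DMSO controls.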

[4] = molecular target: Calcium and integrin-binding protein 1 (Homo sapiens) (UniProt Q99828); test: Primary qHTS for Identification of Calcium Integrin Binding Protein 1 (CIB1) Competitor (AID 1508620); conditions: CIB1-GST / FITC-alphaIIb peptide fluorescence polarization; series mostly up to 114 µM; also: potency is read from the fitted curve at half-maximal effect
Chain of Calcium and integrin-binding protein 1 (Homo sapiens) (Q99828 whole entry, looked up): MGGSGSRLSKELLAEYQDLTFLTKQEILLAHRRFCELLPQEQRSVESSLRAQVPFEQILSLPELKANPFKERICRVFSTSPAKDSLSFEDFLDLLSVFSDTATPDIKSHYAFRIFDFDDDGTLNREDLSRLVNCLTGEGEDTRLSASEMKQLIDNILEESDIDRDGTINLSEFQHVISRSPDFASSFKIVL
Procedure, shortened: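 Fluorescence polarization competition: CIB1-GST (1 uM final) preincubated with compound 15 min at room temperature, then FITC-labeled alphaIIb peptide (100 nM final) added for another 15 min. Polarization read at Ex 480/Em 540.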

[5] = Primary qHTS for small molecule stabilizers of the endoplasmic reticulum resident proteome: Secreted ER Calcium Modulated Protein (SERCaMP) assay (AID 1508630); conditions: SH-SY5Y GLuc-SERCaMP (Gaussia luciferase released on ER calcium loss) secretion, thapsigargin, luminescence; series mostly up to 38.4 µM
Procedure, shortened: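 The SH-SY5Y reporter protocol was run at 3 concentrations up to 38.3 uM (primary) or 11 concentrations (follow-up): 16 h compound, 100 nM thapsigargin for 4 h, then extracellular luciferase luminescence.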

[6] = Confirmatory qHTS for small molecule stabilizers of the endoplasmic reticulum resident proteome: Secreted ER Calcium Modulated Protein (SERCaMP) assay (AID 1508628); conditions: SERCaMP secreted luciferase ER calcium/proteostasis reporter; series mostly up to 76.3 µM; also: nearly all actives have a fitted effect of over 40% in size; also: potency is read from the fitted curve at half-maximal effect
Procedure, shortened: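 Reporter secretion upon ER calcium depletion (100 nM thapsigargin, 4 h, 37C) is measured as medium luminescence with coelenterazine, after 16 h compound pretreatment of SH-SY5Y-GLuc-SERCaMP cells; primary at three concentrations up to 38.3 uM, follow-up at 11 (up to 76.6 uM).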

[7] = Counterscreen qHTS for small molecule stabilizers of the endoplasmic reticulum resident proteome: GLuc-NoTag assay (AID 1508627); conditions: Gaussia luciferase NoTag secretion counterscreen, luminescence, thapsigargin 100 nM for final 4 h; series mostly up to 76.4 µM
Procedure, shortened: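 Secreted GLuc lacking the SERCaMP modification is measured in SH-SY5Y cells exposed to compound for 19 h and then to thapsigargin (100 nM, 4 h) to deplete ER calcium; hits retested at 11 concentrations, up to 76.6 uM.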

[8] = Primary qHTS for Huh7 cytotoxicity: counterscreen for inhibitors of MERS-S pseudotyped particle cell entry (AID 1479147; calls by dose curve); conditions: cell viability read-out; series mostly up to 57.1 µM
[9] = Primary qHTS for inhibitors of MERS-S pseudo-typed particle cell entry (AID 1479149; calls by dose curve; also: nearly all actives have a fitted effect of over 60% in size); conditions: MERS-S pseudotyped particle entry, luciferase; series mostly up to 57.1 µM
[10] = Primary qHTS for inhibitors of SARS-S pseudo-typed particle cell entry (AID 1479145; calls by dose curve; also: nearly all actives have a fitted effect of over 45% in size); conditions: SARS-S pseudotyped particle cell entry, luciferase reporter; series mostly up to 57.1 µM
[11] = Primary qHTS for Vero E6 cytotoxicity: counterscreen for inhibitors of SARS-S pseudo-typed particle cell entry (AID 1479150; calls by dose curve); conditions: cell viability; series mostly up to 57.1 µM
[12] = Cell Viability qHTS for small molecule stabilizers of the endoplasmic reticulum resident proteome (AID 1508629); conditions: cell viability counter-screen, 100 nM thapsigargin for final 4 h;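 also: human SH-SY5Y neuroblastoma cells carrying the GLuc-SERCaMP reporter; compound exposure about 46 h in total before the viability read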

With CCCCCCC(=O)CCCCCC/C=C/C[C@@H](O)[C@H](O)[C@@](N)(CO)C(=O)O the Potency [1] was “inactive”, the outcome [2] was “inactive” and the outcome [3] was “inactive”. For the same compound, the Potency [4] was “inactive” and the Potency [5] was “inactive”.
For Clc1ccccc1N1CCNCC1, the Potency [1] was “inactive”, the outcome [2] was “inactive” and the outcome [3] was “inactive”. For the same compound, the Potency [4] was “inactive”.
For CC(=O)C1CCOC1=O (stereo not drawn), the Potency [1] was “inactive”, the outcome [2] was “inactive” and the outcome [3] was “inactive”. The Potency [4] was “inactive”.
In the case of C=CCC1([C@H](C)CCC)C(=O)NC(=O)NC1=O, the Potency [1] is reported as “inactive”, the outcome [2] is reported as “inactive” and the outcome [3] is reported as “inactive”. The Potency [4] was “inactive”.
With CN1CC[C@]23c4c5ccc(O)c4O[C@H]2[C@@H](O)C=C[C@H]3[C@H]1C5 the Potency [1] was “inactive”, the outcome [2] was “inactive” and the Potency [4] was “inactive”.
In the case of CCN[C@@H](C)Cc1ccccc1, the Potency [1] is reported as “inactive”, the outcome [2] is reported as “inactive” and the outcome [3] is reported as “inactive”. The Potency [4] was “inactive”.
For CCCOC(=O)c1cncn1C(C)c1ccccc1 (stereo not drawn), the Potency [1] was “inactive”, the outcome [2] was “inactive” and the outcome [3] was “inactive”. The Potency [4] was “inactive” and the Potency [5] was “inactive”.
For CNCC(=O)c1ccc(O)c(O)c1, the Potency [1] was “inactive”, the outcome [2] was “inactive” and the outcome [3] was “inactive”. The Potency [4] was “inactive” and the Potency [6] was “inactive”.
With CN1CCC(O)(c2ccc(F)cc2)C(C(=O)c2ccc(F)cc2)C1 (stereo not drawn) the Potency [1] was “inactive”, the outcome [2] was “inactive” and the outcome [3] was “inactive”. The Potency [4] was “inactive” and the Potency [5] was “inactive”.
In the case of CC(Cc1ccccc1)N(C)Cc1ccco1 (stereo not drawn), the Potency [1] is reported as “inactive”, the outcome [2] is reported as “inactive” and the outcome [3] is reported as “inactive”. The Potency [4] was “inactive” and the Potency [5] was “inactive”.
For CCC1(CC)C(=O)C=CNC1=O, the Potency [1] was “inactive”, the outcome [2] was “inactive” and the outcome [3] was “inactive”. For the same compound, the Potency [4] was “inactive”.
In the case of CCCCCCCCCC(=O)O[C@H]1CC[C@H]2[C@@H]3CCC4=CC(=O)CC[C@@H]4[C@H]3CC[C@]12C, the Potency [1] is reported as “inactive”, the outcome [2] is reported as “inactive” and the outcome [3] is reported as “inactive”. The Potency [4] was “inactive” and the Potency [5] was “inactive”.
In the case of CC(C)(N)Cc1ccccc1Cl, the Potency [1] is reported as “inactive”, the outcome [2] is reported as “inactive” and the outcome [3] is reported as “inactive”. For the same compound, the Potency [4] was “inactive”.
For CCN(CC)CCc1c[nH]c2ccccc12, the Potency [1] was “inactive”, the outcome [2] was “inactive” and the outcome [3] was “inactive”. For the same compound, the Potency [4] was “inactive” and the Potency [5] was “inactive”.
In the case of O=C1OC(CCN2CCCCC2)OC1(c1ccccc1)c1ccccc1 (stereo not drawn), the Potency [1] is reported as “inactive”, the outcome [2] is reported as “inactive” and the outcome [3] is reported as “inactive”. For the same compound, the Potency [4] was “inactive” and the Potency [5] was “inactive”.
For C[C@H]1[C@@H]2Cc3ccc(O)cc3[C@@]1(C)CCN2C, the Potency [1] was “inactive”, the outcome [2] was “inactive” and the outcome [3] was “inactive”. The Potency [4] was “inactive”, the outcome [7] was “inactive” and the Potency [6] was 22.4 µM (active).
For CC(C)=CC1C(C(=O)OCN2C(=O)C3=C(CCCC3)C2=O)C1(C)C (stereo not drawn), the Potency [1] was “inactive”, the outcome [2] was “inactive” and the Potency [4] was “inactive”. The Potency [5] was “inactive”.
For CCN[C@H](C)Cc1cccc(C(F)(F)F)c1, the Potency [1] was “inactive”, the outcome [2] was “inactive” and the outcome [3] was “inactive”. The Potency [4] was “inactive” and the Potency [5] was “inactive”.
With c1ccc(CN2CCNCC2)cc1 the Potency [1] was “inactive”, the outcome [3] was “inactive” and the Potency [4] was “inactive”.
For CCC(CC)(CNC(=O)CCCO)c1cccc(OC)c1, the Potency [1] was “inactive”, the Potency [8] was “inactive” and the Potency [9] was “inactive”. For the same compound, the outcome [3] was “inactive”, the Potency [4] was “inactive” and the Potency [5] was “inactive”.
For C[C@]12CC[C@H]3[C@@H](CCC4=CC(=O)CC[C@@H]43)[C@@H]1CC[C@@H]2OC(=O)CCc1ccco1, the Potency [1] was “inactive”, the Potency [10] was “inactive” and the Potency [8] was “inactive”. The Potency [9] was “inactive”, the Potency [11] was “inactive” and the outcome [3] was “inactive”. The Potency [4] was “inactive” and the Potency [5] was “inactive”.
For Nc1ccccc1, the Potency [1] was “inactive”, the Potency [10] was “inactive” and the Potency [8] was “inactive”. For the same compound, the Potency [9] was “inactive”, the Potency [11] was “inactive” and the outcome [3] was “inactive”. For the same compound, the Potency [4] was “inactive” and the Potency [5] was “inactive”.
With Clc1ccc(C(c2ccc(Cl)cc2)C(Cl)(Cl)Cl)cc1 the Potency [1] was “inactive”, the Potency [10] was “inactive” and the Potency [8] was “inactive”. For the same compound, the Potency [9] was “inactive”, the Potency [11] was “inactive” and the outcome [3] was “inactive”. The Potency [4] was “inactive”.
For CN1C(=O)NC(=O)C(C)(C2=CCCCC2)C1=O (stereo not drawn), the Potency [1] was “inactive”, the Potency [8] was “inactive” and the Potency [9] was “inactive”. For the same compound, the Potency [11] was “inactive”, the outcome [3] was “inactive” and the Potency [4] was “inactive”. For the same compound, the Potency [5] was “inactive”.
In the case of COc1c2c(cc3c1OCO3)CCN(C)C2, the Potency [1] is reported as “inactive”, the Potency [10] is reported as “inactive” and the Potency [8] is reported as “inactive”. The Potency [9] was “inactive”, the Potency [11] was “inactive” and the outcome [3] was “inactive”. For the same compound, the Potency [4] was “inactive”, the outcome [7] was “inactive” and the Potency [6] was “inactive”. The max response [12] was 7.99%.
In the case of COP(=S)(OC)Oc1cc(Cl)c(Cl)cc1Cl, the Potency [1] is reported as “inactive”, the Potency [10] is reported as “inactive” and the Potency [8] is reported as “inactive”. For the same compound, the Potency [9] was “inactive”, the Potency [11] was “inactive” and the outcome [3] was “inactive”. The Potency [4] was “inactive” and the Potency [5] was “inactive”.
For COP(=S)(OC)Oc1ccc(SC)c(C)c1, the Potency [1] was “inactive”, the Potency [10] was “inactive” and the Potency [8] was “inactive”. For the same compound, the Potency [9] was “inactive”, the Potency [11] was “inactive” and the outcome [3] was “inactive”. The Potency [4] was “inactive” and the Potency [5] was “inactive”.
For C[C@@H]1CC2=CC(=O)CC[C@@H]2[C@H]2CC[C@@]3(C)[C@@H](CC[C@]3(C)O)[C@@H]21, the Potency [1] was “inactive”, the Potency [8] was “inactive” and the Potency [11] was “inactive”. The outcome [3] was “inactive”, the Potency [4] was “inactive” and the Potency [5] was “inactive”.
With C[C@]12CC[C@H]3[C@@H](CCC4=CC(=O)CC[C@@H]43)[C@@H]1CC[C@@H]2OC(=O)CCC1CCCCC1 the Potency [1] was “inactive”, the Potency [10] was “inactive” and the Potency [8] was “inactive”. For the same compound, the Potency [9] was “inactive”, the Potency [11] was “inactive” and the outcome [3] was “inactive”. The Potency [4] was “inactive” and the Potency [5] was “inactive”.
In the case of CC(=O)OCC1=C(C(=O)O)N2C(=O)[C@@H](N)[C@H]2SC1, the Potency [1] is reported as “inactive”, the outcome [3] is reported as “inactive” and the Potency [4] is reported as “inactive”.
In the case of CCN(CC)C(=O)[C@@H]1C=C2c3cccc4[nH]cc(c34)C[C@H]2N(C)C1, the Potency [1] is reported as “inactive”, the outcome [2] is reported as “inactive” and the Potency [4] is reported as 63.1 µM (active). The Potency [5] was “inactive”.
